CYP2C9 act – human CYP2C9 activators, primary screen, biochemical, luminescence | Cytochrome P450 2C9 (Homo sapiens), P11712 | recombinant CYP2C9, luciferin-H conversion; stronger effect = higher value; factor 1 = untreated enzyme, 0 = blocked | AID 1024, 2008 | activation factor at 5 µM | actives 1.4% (n = 96,000);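 active = activation factor of 2 or more for CYP2C9 at a 5 µM dose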;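 also: 0 = sulfaphenazole-blocked wells and 1 = vehicle-only wells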
CYP2C19 inhib – blockers of cytochrome P450 2C19 activity – biochemical, luminescence, ADME assay, primary screen; P33261; CYP2C19 Supersomes, luciferin-H EGE luminescence, 30 min; inhibition, % at 5 µM; actives 21% (n = 96,000);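 active = CYP2C19 inhibition above a set limit at 5 µM in the primary screen, cut at about 50% in these data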;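 also: plate controls were negative control wells for no effect and 2.5 mM tranylcypromine positive control for full effect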
Target sequence (P33261 whole entry, looked up): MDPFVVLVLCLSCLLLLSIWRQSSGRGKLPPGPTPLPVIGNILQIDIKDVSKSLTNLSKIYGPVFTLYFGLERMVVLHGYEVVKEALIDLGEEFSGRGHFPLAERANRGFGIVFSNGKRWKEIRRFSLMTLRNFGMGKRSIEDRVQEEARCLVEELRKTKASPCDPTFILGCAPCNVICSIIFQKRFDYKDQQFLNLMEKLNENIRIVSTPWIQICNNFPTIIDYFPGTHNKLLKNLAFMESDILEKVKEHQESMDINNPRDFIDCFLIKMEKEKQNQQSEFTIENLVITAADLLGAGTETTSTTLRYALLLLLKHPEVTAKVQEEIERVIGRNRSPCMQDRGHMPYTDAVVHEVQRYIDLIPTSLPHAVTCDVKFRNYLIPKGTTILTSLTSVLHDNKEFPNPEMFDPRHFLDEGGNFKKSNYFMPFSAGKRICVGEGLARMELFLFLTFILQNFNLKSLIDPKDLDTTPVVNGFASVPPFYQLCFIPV
Measles CPE – compounds protecting cells from measles virus cytopathic effect, primary screen, measles RdRp inhibitor project, single point, MLSMR library, absorbance. actives 1.5% (n = 140,000). AID 841, 2007. Measles virus-infected cells, CPE protection. protection (pct of control), % at 4 µM; in the data active = protection mostly above about 24%, no sharp cut-off; inactive = mostly below about 26%
CYP2C19 activ – human CYP2C19 activators, primary screen, biochemical, luminescence; recombinant CYP2C19, luciferin-H EGE luminescence; stronger effect = higher value; 0 = fully inhibited enzyme, 1 = untreated enzyme; 96,000 tested, under 10 active; activation factor at 5 µM; AID 1025, 2008; Cytochrome P450 2C19 (Homo sapiens), P33261;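 active = activation factor of at least 2 at 5 µM in the primary screen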;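 also: 0 = wells with 2.5 mM tranylcypromine and 1 = vehicle-only wells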
CYP2C9 inhib – blockers of cytochrome P450 2C9 activity – biochemical, luminescence, ADME assay, primary screen; P11712; CYP2C9 Supersomes, luciferin-H conversion; inhibition, % at 5 µM; actives 20% (n = 96,000); AID 777, 2007;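 active = blocking of liver enzyme CYP2C9 beyond about 50% at 5 µM, limit read from the data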
* = called active by the depositor; x = no result given. The list is not random: actives were taken first. Their share in the collection is about 22%.

SMILES	CYP2C9 act	CYP2C19 inhib	Measles CPE	CYP2C19 activ	CYP2C9 inhib
COCCn1nnnc1C(c1ccc(OC)c(OC)c1)N1CCN(c2nc3ccccc3s2)CC1 (stereo not drawn)	0.3	0	x	1	69*
Clc1ccc(CN(CC2CCCO2)C(c2cccs2)c2nnnn2C2CCCC2)cc1 (stereo not drawn)	0.6	41	8	0.6	36
Cc1cc(NC(=O)CSc2nc3c(c(=O)n2-c2ccc(Br)cc2)SCC3)no1	x	x	23	x	x
O=C(CCN1CCOCC1)Nc1ccc2c(c1)N(C(=O)CN1CCOCC1)c1ccccc1CC2	1	-7	13	1.1	-5
CCOC(=O)NC(NC(=S)Nc1ccccc1[N+](=O)[O-])C(Cl)(Cl)Cl (stereo not drawn)	0.1	98*	19	0	93*
CCc1cc2c(CN3CCN(C)CC3)cc(=O)oc2cc1O	1.3	-10	15	1.1	-26
CCOC(=O)c1cnn(-c2nc3sc4c(c3c(=O)[nH]2)CCCC4)c1N	1.1	-18	x	1.2	-8
Cc1ccc(CNC(=O)CN2C(=O)COc3ccc(C)cc32)cc1	1.1	69*	3	0.3	-12
CCOC(=O)CSc1nnc(-c2ccco2)n1-c1ccc(C)cc1	1.6	3	38*	1	-60
COc1ccccc1CC(=O)Nc1ccc2c(c1)CCC2	x	x	5	x	x
CCCOC(=S)N/C(=N\S(=O)(=O)c1ccccc1)c1ccccc1	0.3	37	12	0.6	67*
CC(C)Oc1ccc(Cc2cnc(N)nc2N)cc1	1	-4	13	1	-4
Cc1cccc(C(=O)NC2CCN(CC(=O)N3CCOCC3)CC2)c1	1	-6	2	1.1	-1
Cc1ccc(N(C(=O)C(F)(F)F)C(C(=O)NC2CCCCC2)c2cccs2)cc1 (stereo not drawn)	0.4	31	7	0.7	55*
Cc1cccc(NC(=S)NCC2CCCO2)c1 (stereo not drawn)	1.2	-12	3	1.1	-20
COc1cc(C(=O)NCc2nnc(SCC(=O)Nc3cccc(C)c3)o2)cc(OC)c1OC	0.6	12	3	0.9	40
Cc1cc(C(=O)Nc2cccnc2)cs1	1	13	18	0.9	3
O=C(CN1CCOCC1)NCCC12CC3CC(CC(C3)C1)C2	0.9	54*	5	0.5	9
Cc1noc(C)c1C(=O)N1CCN(Cc2ccccc2)CC1	0.9	91*	13	0.1	10
COc1ccc(-c2cc(=O)oc3cc(OC(=O)C4CCCCC4)ccc23)cc1	x	x	6	x	x
O=C(CSc1nc2ccccc2o1)N1CCCC1	1	32	5	0.7	3
O=C(Cn1c(=O)oc2cc(S(=O)(=O)N3CCCC3)ccc21)NC1CCCc2ccccc21 (stereo not drawn)	0.4	12	4	0.9	58*
C=CCn1c(SCC(=O)N2CCCC2)nc2scc(-c3cccs3)c2c1=O	1.1	10	25	0.9	-6
COc1ccccc1N(C)S(=O)(=O)c1ccc(C(=O)N(CC(N)=O)C(C)C)cc1	1	-11	18	1.1	0
O=C(NNC(=S)Nc1ccc(Cl)cc1)c1ccccc1OC(F)F	x	x	4	x	x
SMILES	CYP2C9 act	CYP2C19 inhib	Measles CPE	CYP2C19 activ	CYP2C9 inhib
Cc1ccc2c(c1)N(CC(=O)NCc1cccs1)C(=O)CO2	1.2	68*	22	0.3	-18
NS(=O)(=O)c1cnccc1Nc1ccc(Cl)cc1	x	x	2	x	x
Cc1n[nH]c(C)c1S(=O)(=O)N1CCCC(C(=O)Nc2nccs2)C1 (stereo not drawn)	0.3	61*	10	0.4	73*
N#Cc1c(NC(=O)Cn2c(=O)oc3ccccc32)oc(-c2ccccc2)c1-c1ccccc1	0.2	12	15	0.9	76*
Oc1ccc(-c2nnc(-c3ccc(O)cc3)nn2)cc1	1.9	-6	12	1.1	-90
O=C(NCCc1c[nH]c2ccccc12)Nc1ccccc1	1.2	91*	2	0.1	-20
O=C(NCc1ccccc1)NC1(C(=O)Nc2ccc3c(c2)OCCO3)CCCCC1	1.2	-18	6	1.2	-15
COc1ccc(-c2nc(CSCC(=O)NCc3ccc4c(c3)OCO4)c(C)o2)cc1	0.1	95*	2	0	89*
CC(C)(C)c1cccc(Oc2nn[nH]n2)c1	1.1	72*	6	0.3	-8
Cc1ccccc1CSc1nccn1-c1ccccc1	0.4	82*	2	0.2	57*
Cc1ccccc1NC(=O)Cc1ccccc1	x	x	6	x	x
Cc1nonc1NC(=O)CSc1nc(C2CCCCC2)nc2ccccc12	0.5	2	9	1	50*
O=C(NCCc1csc(-c2cccnc2)n1)c1cccs1	x	x	7	x	x
CC(C)(C)NC(=O)NC(=O)CSc1ncc(C(F)(F)F)cc1Cl	1.1	4	8	1	-6
CCOC(=O)c1ccc(Nc2ccc([N+](=O)[O-])cn2)cc1	x	x	10	x	x
CCN(CCNC(=O)c1cccc(N2CCCC2=O)c1)c1ccccc1	1.1	89*	10	0.1	-10
CC(=O)Nc1cccc(NC(=O)C2CCCN2C(=O)Nc2cccc(C)c2)c1 (stereo not drawn)	1	-6	20	1.1	-4
C=CCN1C(=O)N(/C=C/C)c2cccc3cccc1c23	0.8	18	10	0.8	18
O=C(CC(=O)NCc1cccnc1)NCc1cccnc1	1	15	8	0.8	3
CCc1ccc(C(=O)NCC2COc3ccccc3O2)o1 (stereo not drawn)	0.4	92*	4	0.1	58*
CC1(c2ccccc2)NC(=O)N(CCOc2ccccc2)C1=O (stereo not drawn)	1	65*	14	0.3	-1
COc1ccccc1CN1C(=O)CN(C2CCCCCC2)C(=O)C1c1ccc(F)cc1 (stereo not drawn)	0.6	57*	4	0.4	44
CCOC(=O)Cn1c(=O)oc2cc(S(=O)(=O)Nc3ccc(N(CC)CC)cc3C)ccc21	0.4	67*	21	0.3	61*
Cc1cccnc1NC(=O)Nc1cccs1	0.7	50*	13	0.5	27
O=C(CSc1nnnn1Cc1ccccc1)NCC(=O)c1ccccc1	0.7	36	5	0.6	32
COc1cc2c(cc1OC)CN(S(=O)(=O)c1ccc3c(c1)OCCO3)CC2	0.7	95*	5	0.1	32
Cc1ccc(CNC(=O)c2ccccc2NS(C)(=O)=O)cc1	0.5	55*	5	0.4	54*
Cc1cccc(N2C(=O)C3C4C=CC(C4)C3C2=O)c1 (stereo not drawn)	0.9	26	8	0.7	9
CC(C)CC(=O)NC1(C(F)(F)F)C(=O)Nc2c1c(=O)n(C)c(=O)n2C (stereo not drawn)	1	-8	4	1.1	-1
CCn1c(N2CCN(CC(=O)c3c[nH]c4ccccc34)CC2)nc2c1c(=O)[nH]c(=O)n2C	0.5	37	3	0.6	54*
